The record followed here is PubChem BioAssay AID620 (Sanford-Burnham Center for Chemical Genomics, 2007).

Each structure is given as a SMILES string. Out of some 87,000 compounds screened, about 360 (0.41%) were called active. Shown is part of a subset that was picked to be rich in actives. Unmarked numbers belong to inactive results. Rule as the data show it: active = cytotoxicity above about 50%; inactive = the rest.

A short description of the test: HT1080 cell viability loss – fluorescence readout (AID 620).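 Also: cells exposed to compound overnight then 4 h with Alamar Blue; 0% = vehicle DMSO and 100% = killing control.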 The note with it: at 10 µM, active compounds read high.
For `COC(=O)[C@@]1(Cc2ccccc2)[C@H]2c3cc(C(=O)N(C)C)n(Cc4ccc(S(C)(=O)=O)cc4)c3C[C@H]2CN1C(=O)c1ccccc1`, the cytotoxicity is 2.9%.

For the compound `Cc1nnc(Sc2nc3c(c(=O)[nH]c(=O)n3C)n2Cc2ccccc2Cl)s1`, the cytotoxicity is 1%.

In the case of `CCN(CC)CCNC(=O)c1c(O)c2c([nH]c1=O)CCCC2`, the cytotoxicity was 0.6%.

On to `CN1CCC(N(C)C(=O)c2ccccc2Nc2ccc(SC(F)F)cc2)CC1`, for which the cytotoxicity was 5.3%.

With `COc1ccc2c(c1OC)C(=O)N1c3cccc(Cl)c3C(=O)OC21` (configuration not stated), the cytotoxicity is 14.4%.

With `COC(=O)COc1ccc(S(=O)(=O)Nc2cc(OC)ccc2OC)cc1`, the cytotoxicity is 2.6%.

With `O=C(N1CCOCC1)C12CC3CC(C1)CC(C(=O)N1CCOCC1)(C3)C2`, the cytotoxicity is -17.8%.

Take `COc1ccc2cc(-c3nc4ccccc4n3C)c(=O)oc2c1`: the cytotoxicity is -1.5%.

`Cc1nn(C)cc1C1C2=C(CC(C)(C)CC2=O)OC2=C1C(=O)CC(C)(C)C2`: the cytotoxicity was 14.2%.

Consider `O=C1c2[nH]nc(-c3ccccc3O)c2C(c2cccc(Cl)c2)N1Cc1ccco1` (configuration not stated), for which the cytotoxicity is 3.9%.

With `c1ccc(CCn2c(C3CC3)nc3ccccc32)cc1`, the cytotoxicity is -16.9%.

Regarding `Cc1nc(NC2=NCN(CCN3CCOCC3)CN2)nc2c(C)cccc12`, the cytotoxicity is 4.7%.

For `Cc1ccc(NC(=O)c2nnn(CC(=O)Nc3ccccc3)c2N)cc1C`, the cytotoxicity was -2.3%.

For the compound `O=C(OCC(=O)N1CCN(c2ccccc2)CC1)C1=COCCO1`, the cytotoxicity is -8.1%.

As for `O=C1OC(Nc2nccs2)c2ccccc21` (configuration not stated), the cytotoxicity was 19.8%.

Take `C/C(=N\NC(=O)c1ccccn1)C12CC3CC(CC(C3)C1)C2`: the cytotoxicity is -0.9%.

Consider `CCOc1ccc(C(=O)Cc2ccc3oc(C(=O)O)cc3c2)c(O)c1`, for which the cytotoxicity was -8.8%.

As to `Cc1cc(NC(=O)c2ccco2)ccc1-n1cnnn1`, the cytotoxicity is -8.1%.

As for `COc1cc(C(=O)N2CCN(c3cc(Cl)ccc3Cl)CC2)cc(OC)c1OC`, the cytotoxicity was 66% (active).

For `Cc1ccccc1NC(=O)CN1C(=O)NC2(CCCCC2)C1=O`, the cytotoxicity was 10%.

For `CCC(C)(C)n1c(=O)[nH]c2c(c1=O)CCC2`, the cytotoxicity was 25.2%.

As to `Nc1[nH]c(=S)[nH]c(=O)c1-c1ccccc1`, the cytotoxicity is -5%.

Regarding `CC(CN1CCCCC1)OC(=O)Cc1ccc(Cl)cc1` (configuration not stated), the cytotoxicity was -6.9%.

As to `Cc1c(NC(=O)c2ccc(=O)oc2)c(=O)n(-c2ccccc2)n1C`, the cytotoxicity is 32.6%.

As for `O=C1c2ccccc2C(=O)c2c1oc(C(F)(F)F)c2C(=O)c1ccccc1`, the cytotoxicity is -1.6%.

As to `Nc1c(C(=O)NCc2ccccc2)nnn1Cc1ccc(F)cc1`, the cytotoxicity is 1.7%.

`CCCCNC(=O)c1cc2c(=O)n3cccc(C)c3nc2n(Cc2ccccc2)c1=N`: the cytotoxicity is 19.2%.

In the case of `O=C1CCC(=O)N1c1ccccc1-c1ccccc1`, the cytotoxicity was -0.5%.

Turning to `O=C1C=C(N(CCO)CCO)C2(CCCCC2)O1`, the cytotoxicity is -7.3%.

For `O=c1[nH]c(=O)n([C@H]2C[C@H](O)[C@@H](CO)O2)cc1C(F)(F)F`, the cytotoxicity is 4.2%.

As for `COc1ccc(Cl)cc1NC(=O)/C=C\C(=O)O`, the cytotoxicity is -3.8%.

Take `Cc1ccc(OCc2nn3c(-c4n[nH]c5c4CCC5)nnc3s2)cc1`: the cytotoxicity was 3.7%.

Consider `CCOC(=O)COc1ccc(S(=O)(=O)N2CCN(c3ccccc3F)CC2)cc1`, for which the cytotoxicity was -0.3%.

Turning to `COc1cc(C2C(C#N)=C(N)Oc3cc(O)ccc32)cc(OC)c1OC` (configuration not stated), the cytotoxicity is 64.7% (active).

With `CC1=CC(C)(C)Nc2ccc(OC(=O)c3cccnc3)cc21`, the cytotoxicity was 14.7%.

In the case of `O=C(CCl)Nc1cccc(-c2cnc3ccccc3n2)c1`, the cytotoxicity was 98.8% (active).

On to `O=c1c2cc(Br)ccc2nc2n1CCCCC2`, for which the cytotoxicity was -8.5%.

For the compound `Cc1cc(=O)oc2cc(OCC3CC(c4ccc(Cl)cc4)=NO3)ccc12` (configuration not stated), the cytotoxicity was -6.9%.

Turning to `CCOC(=O)c1cccc(NC(=O)CSc2nnc(-c3cccnc3)n2CC)c1`, the cytotoxicity is 12.7%.

Consider `Cc1noc(C)c1CSc1nc2ccccc2c(=O)n1-c1ccc(Cl)cc1`, for which the cytotoxicity was -2.7%.

Turning to `CC(C)OC(=O)c1cccnc1SCc1cc(=O)n2ccccc2n1`, the cytotoxicity is -0.4%.

With `Cc1cc(N2CCCC2=O)cc(C)c1S(=O)(=O)NCCOc1ccccc1`, the cytotoxicity was 0.6%.

As for `CCC(C)NC(=O)CNS(=O)(=O)c1ccc(C)cc1` (configuration not stated), the cytotoxicity is 1.4%.

For the compound `CCN(CC)c1ccc(NC(=O)c2cc(OC)cc(OC)c2)c(C)c1`, the cytotoxicity is 59.7% (active).

As for `Cn1c(=O)c(=O)n(C)c2cc(S(=O)(=O)N3CCc4ccccc43)ccc21`, the cytotoxicity is -4%.

`O=C(c1ccc(F)cc1)C(CN1CCOCC1)c1ccccc1` (configuration not stated): the cytotoxicity was 61% (active).

Consider `CCOC(=O)CSC1=C(C#N)C(c2ccc(C)o2)CC(=O)N1` (configuration not stated), for which the cytotoxicity was 59.5% (active).

`CCCCCCSC1=C(C#N)C(c2ccc(C)o2)CC(=O)N1` (configuration not stated): the cytotoxicity is 29.7%.

Consider `CCOc1ccc2nc3sc(C(=O)N4CCN(C)CC4)c(N)c3cc2c1`, for which the cytotoxicity was -19.5%.

Regarding `CCCCCCN(C(=O)CCCCCN1C(=O)NC(c2ccc([N+](=O)[O-])cc2)C(C(=O)OCc2ccccc2)=C1C)C(C(=O)NCCCC)c1ccc(OCC(=O)OC)c(C(=O)OC)c1` (configuration not stated), the cytotoxicity is -7.3%.

Turning to `CC1/C(=N/O)CC(c2ccccc2)N(C)C1c1ccccc1` (configuration not stated), the cytotoxicity is -0.2%.

`COC(=O)c1ccc2c(c1)C(C)(C)C(/C=C/c1ccc(OC)c(OC)c1OC)=[N+]2C`: the cytotoxicity is 64.8% (active).

On to `CCc1cn([C@H]2C[C@H](O)[C@@H](CO)O2)c(=O)[nH]c1=O`, for which the cytotoxicity is -0.3%.

Take `Cc1cnc(C(=O)OCC(=O)N2c3ccccc3NC(=O)C2(C)C)cn1`: the cytotoxicity is -0.5%.

`Cc1ccc(Nc2nc(N3CCOCC3)c3ccccc3n2)cc1`: the cytotoxicity is -0.4%.

For `Cc1cccc(NC(=O)c2ccc(S(=O)(=O)N(C)C)cc2)n1`, the cytotoxicity was 36.5%.

With `CC(=O)N1c2ccccc2N(Cc2ccc(C)cc2C)C(=O)C1(C)C`, the cytotoxicity was 52.2% (active).

On to `CCN(CC)Cc1c(-c2ccccc2)[nH]c2ccc(C)cc2c1=O`, for which the cytotoxicity was 5.1%.

With `CCOC(=O)C(C)Oc1cccc2c(=O)n(CC(=O)NCc3ccco3)ccc12` (configuration not stated), the cytotoxicity is 65.3% (active).

As for `COC(=O)c1ccc(OC(=O)c2ccc(OC)c(OC)c2)c(OC)c1`, the cytotoxicity is -8%.

Take `CC(=O)OC(C(=O)NC1CCCCC1)c1ccc(C#N)cc1` (configuration not stated): the cytotoxicity is -3.2%.

Consider `CCN1C(=O)/C(=C\N2CCCc3ccccc32)SC1=S`, for which the cytotoxicity was 52.5% (active).

On to `COCCOC(=O)c1[nH]c2c(c1C)C(=O)CC(c1cc(OC)ccc1OC)C2` (configuration not stated), for which the cytotoxicity is -3.5%.

`COC(=O)CCS(=O)(=O)c1nc(-c2ccccc2)cc(C(F)(F)F)n1`: the cytotoxicity was 2.4%.

In the case of `O=C1CC(c2cccs2)c2cc3c(cc2N1)OCCO3` (configuration not stated), the cytotoxicity is -3.6%.

On to `CNC(=O)CSc1nc2nc(C)cc(C)n2n1`, for which the cytotoxicity was 16.5%.

For the compound `CCN(Cc1ccccc1)S(=O)(=O)c1ccc(S(=O)(=O)N(Cc2ccccn2)Cc2ccco2)cc1`, the cytotoxicity was 11.3%.

On to `Cc1ccc(S(=O)(=O)N2CCN(C(=O)CN3CCOCC3)C2c2ccccc2)cc1` (configuration not stated), for which the cytotoxicity is 1.5%.

`COc1ccc(OC)c(C2CC(=O)c3c([nH]c(C(=O)OCC4CCCO4)c3C)C2)c1` (configuration not stated): the cytotoxicity is -5.3%.

With `COc1ccccc1-c1nnc2sc(-c3cc4ccccc4o3)nn12`, the cytotoxicity is 53.5% (active).

Take `OCCN1CCN(Cc2cc(Cl)c3cccnc3c2O)CC1`: the cytotoxicity is -4.1%.

On to `CCOC(=O)CSCC(=O)Nc1ccc(S(=O)(=O)N2CCCCC2)cc1`, for which the cytotoxicity was 6.7%.

On to `c1ccc(-c2nnc3sc(-c4cc5ccccc5o4)nn23)cc1`, for which the cytotoxicity is -3.1%.

`O=C(NCc1cccs1)C1CCN(c2ccc(S(=O)(=O)N3CCOCC3)cc2Cl)CC1`: the cytotoxicity is 67.8% (active).

`O=C(Nc1cc(C(F)(F)F)ccc1N1CCOCC1)c1ccc[n+]([O-])c1`: the cytotoxicity is 8.9%.

In the case of `COc1ccc(-c2cnc3nc[nH]c(=O)c3n2)cc1`, the cytotoxicity is -12.3%.

For `Cc1cc(C(=O)CNCc2ccco2)c(C)n1-c1ccc(F)cc1`, the cytotoxicity is 2.4%.

`c1ccc(NCc2nnc3n2CCCCC3)cc1`: the cytotoxicity is 1.8%.

`CCc1ccc(NC(=O)c2ccccc2NC(=O)C2CCCO2)cc1` (configuration not stated): the cytotoxicity is -5.7%.

As to `Cc1ccc2nc(SCC(=O)Nc3cc(C(F)(F)F)ccc3N3CCOCC3)[nH]c2c1`, the cytotoxicity is 62.5% (active).

Turning to `CCCOc1ccc2nc(NC(=O)OC)[nH]c2c1`, the cytotoxicity was 64.1% (active).

As to `Cc1oc2c(c1C(=O)c1ccccc1)C(=O)C(=O)c1ccccc1-2`, the cytotoxicity was 107% (active).

In the case of `COc1cccc(N2CCN(c3ncnc4c3[nH]c3ccc(F)cc34)CC2C)c1` (configuration not stated), the cytotoxicity was 54.2% (active).

On to `CN(C)c1ccc(-c2nn3c(-c4ccccc4Cl)nnc3s2)cc1`, for which the cytotoxicity was 57.2% (active).

Turning to `COc1ccc(OC)c(C2=Nn3c(nnc3-c3cc(OC)c(OC)c(OC)c3)SC2)c1`, the cytotoxicity was 64.1% (active).

On to `Cc1cccnc1Nc1nc(-c2ccc(O)c(O)c2)cs1`, for which the cytotoxicity was 9.2%.

In the case of `CCN1CC=C2C(C#N)=C(N)C(C#N)(C#N)[C@H](c3ccoc3)[C@H]2C1`, the cytotoxicity is -2.2%.

Turning to `COc1ccc(CC(=O)NC2CCN(CC(=O)Nc3ccc4c(c3)OCCO4)CC2)cc1OC`, the cytotoxicity was -8.3%.

Regarding `O=C(CSc1nnc(COc2ccc(Cl)cc2)o1)N1CCN(c2ccccc2)CC1`, the cytotoxicity is 1.3%.

For the compound `Cc1cc(C(=O)NCCN2CCN(c3cccc(Cl)c3)CC2)n(-c2ccccc2)n1`, the cytotoxicity is 55.9% (active).

For `Cc1cc(C)n(-c2nc3c(c(=O)[nH]c(=O)n3C)n2CCc2ccccc2)n1`, the cytotoxicity was 15.7%.

As to `CCn1c(SCC(=O)c2cc(C)n(C)c2C)nnc1-c1ccccc1`, the cytotoxicity is 15.3%.

For `COc1ccc(-c2cc(C(F)(F)F)nc(S(C)(=O)=O)n2)cc1`, the cytotoxicity was 11.7%.

Consider `COC(=O)c1ccccc1NC(=O)CN(c1cc(OC)ccc1OC)S(C)(=O)=O`, for which the cytotoxicity was -6.6%.

With `Cc1ccccc1NS(=O)(=O)c1ccc(N2CCCC2=O)cc1`, the cytotoxicity was 56.7% (active).

In the case of `O=C(O)CCC(=O)c1c[nH]c2ccccc12`, the cytotoxicity was -4.6%.

For `CCOC(=O)c1[nH]c(C)c(C(=O)Nc2ccc(C)c(F)c2)c1C`, the cytotoxicity is -2.9%.
